# Source: PubChem
# Nrf2 ARE act = activators of Nrf2 (ARE) signaling. Potency, µM (series often up to 46.1 µM), for the others: at the top dose activation, hits mostly activators. AREc32 ARE-luciferase reporter (MCF7-derived line), luminescence, 24 h. 410,000 tested, 0.31% active; also: % of control where 0% means no effect; nearly all actives have a fitted effect of over 65% in size
#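 ARE-driven firefly luciferase activity in AREc32 cells measured after a 24 hr compound exposure at 37 deg C, using Steady-Glo reagent and a 30 min room-temperature hold.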
# Nrf2 block = blocks Nrf2 signaling; A549 ARE-Fluc reporter, luciferase luminescence, 18-24 h; Potency, µM (series often up to 46 µM), without a hit: at the top dose activity change, negative = inhibition, actives largely listed as inhibitors; 360,000 tested, 2.1% active; also: % is scaled to controls: 0 for no effect and ±100 for the full control effect; nearly all actives have a fitted effect of over 60% in size
#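 In this cell-based qHTS, ARE-driven firefly luciferase in A549 cells reports Nrf2 activity; the luminescent signal after BugLite lysis is the measured value, with a prior CellTiter-Fluor read for cell health.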
# ELG1 DNA repair = blocks ELG1-dependent DNA repair in HEK293T cells. HEK293T ELG1-luciferase reporter, luminescence, 16 h; DNA damage induced by 5-fluorouridine. 330,000 tested, 2.3% active. Potency, µM (titrated, usually from 46.1 µM), for the others: at the top dose activity change, negative = inhibition, usual class: inhibitors. AID 504467; also: % is scaled to controls: 0 for no effect and ±100 for the full control effect; nearly all actives have a fitted effect of over 55% in size
#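 Cells (2,000 per well) received 5-fluorouridine plus test compound or DMSO and were incubated 16 hr at 37 °C, 5% CO2. Luciferase activity was read by luminescence 30 min after ONE-Glo addition; signal suppression marked inhibition of damage-induced ELG1 function.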
# A549 tox = kills or reduces viability of A549 cells in Nrf2 counter-screen; A549 ARE-Fluc cells, CellTiter-Fluor viability, 18-24 h; Potency, µM (series often up to 46 µM), for the others: top-dose activity change, negative = cytotoxicity, most hits filed as inhibitors; 390,000 tested, 0.16% active; AID 504648; also: % is scaled to controls: 0 for no effect and ±100 for the full control effect
#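 A549 ARE_Fluc cells in 5% FBS OPTI-MEM were exposed to compounds in concentration-response for 18-24 h at 37 deg C. Viability was read by CellTiter-Fluor fluorescence (Ex 405/Em 525) after 30 min, before the luciferase read.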
# Numbers without * were called inactive; ? = inconclusive; . = no result given. Sampled rows, rich in hits. Any-hit rate of the full collection: about 3.7%. Calls follow the shape of the dose curve; as a rule, active = well fitted curve in the direction sought with a large enough effect; inconclusive = small, poorly fitted or top-dose-only effect, or another doubt; inactive = no such curve, though single readings can be large; an effect the other way counts as inactive or inconclusive. Potency is read from the fitted curve at half-maximal effect.
SMILES,Nrf2 ARE act,Nrf2 block,ELG1 DNA repair,A549 tox
Cc1nn(C)c(C)c1NC(=O)COc1ccc(F)cc1Br,0%,23µM*,?,1%
CCc1cccc(C)c1NC(=O)c1cc(CN2CCCC2)on1,-1%,-22%,.,-6%
Cc1cccc(C)c1NC(=O)CCCSc1nnc(-c2ccc(F)cc2)n1-c1ccccc1,0%,?,16µM*,-16%
O=C(c1ccccc1)c1cn[nH]c1-c1ccccc1O,-1%,5%,1%,-5%
CC(C)(C)C(=O)Nc1ccc(-c2nc3ccccc3s2)cc1,-3%,2.6µM*,.,1%
Cc1ccc(NS(=O)(=O)c2cccc(C(=O)NCC(c3ccco3)N3CCCCC3)c2)cc1 (configuration not stated),-1%,-17%,-23%,-12%
CN1CCN(NC(=O)NC2CCCCC2)CC1,0%,11%,6%,12%
Cc1cccc(CS(=O)(=O)Cc2ccc(C(=O)NCc3ccccc3)o2)c1,0%,-18%,?,-6%
COc1cc(C2CC(=O)c3cnc(N4CCN(CCO)CC4)nc3C2)cc(OC)c1OC (configuration not stated),0%,?,.,-9%
COc1ccc(NC(=O)CN(C)CC(=O)Nc2sc3c(c2C(N)=O)CCC3)cc1,2%,-16%,21µM*,-10%
COc1ccc(NC(=O)CSC2=Nc3ccccc3C3=NC(CC(=O)NCc4ccc5c(c4)OCO5)C(=O)N23)cc1 (configuration not stated),6%,.,.,0%
O=C(N/N=C/c1cc(Cl)cc(Cl)c1O)c1ccncc1,-1%,9.2µM*,?,-8%
CC(C)OCCCNC(=O)CCCN1C(=O)CCn2nc(-c3cccn3C)cc21,1%,.,.,14%
COc1ccc(C2Nc3ccccc3C(=O)N2CCc2ccc(Cl)cc2Cl)cc1COc1ccc(NC(C)=O)cc1 (configuration not stated),.,-16%,.,6%
CCC(=O)N1N=C(c2cccs2)CC1c1ccc(OC)cc1 (configuration not stated),4%,-19%,21%,1%
CCCCNC(=O)c1nc(C2CCN(S(=O)(=O)c3c(F)cccc3F)CC2)oc1-c1ccccc1,0%,.,.,.
CC[C@H]1c2[nH]c3ccccc3c2C[C@@H]2C(=O)N(c3ccc(F)cc3)C(=O)N21,3%,?,8.2µM*,4%
CCc1ccc(/C=N/NC(=O)c2cc(C3CC3)nc3ccc(Br)cc23)s1,2%,-4%,7.3µM*,-17%
CCOc1cc(/C=C/C(=O)c2ccc(C)cc2)ccc1OCC(=O)N(C)C,11%,-19%,18µM*,-1%
CCCN(Cc1ccccc1)C(=S)Nc1cccc(C(F)(F)F)c1,3%,21µM*,-7%,2%
Cc1cc(NS(=O)(=O)c2ccc(NC(=O)COc3ccccc3Br)cc2)no1,-1%,-30%,.,-4%
O=C(CN1C(=O)C2CCCCC2C1=O)OCC(=O)c1ccc(Cl)s1 (configuration not stated),0%,-7%,-17%,0%
Cc1ccc(S(=O)(=O)N2CCN(C(=O)COC(=O)COc3ccccc3C(C)C)CC2)c(C)c1,-1%,6%,.,12%
CC(CN1C(C)CCCC1C)OC(=O)c1ccccc1F (configuration not stated),0%,6%,4%,-1%
CCOc1ccc(C(=O)Nc2nc3ccccc3[nH]2)cc1OCC,7%,10µM*,?,-12%
SMILES,Nrf2 ARE act,Nrf2 block,ELG1 DNA repair,A549 tox
O=C(c1ccccc1)C(CCC(CN1CCOCC1)C(=O)c1ccccc1)CN1CCOCC1 (configuration not stated),-4%,23µM*,?,-17%
CC1(C)N=C(N)N=C(N)N1c1ccc(OCCCOc2ccccc2)c(Cl)c1,0%,?,2.6µM*,12%
Cc1ccc(-c2csc(N3CCN(CCCn4c(-c5ccncc5)nc5ccccc54)CC3)n2)cc1,0%,?,?,-7%
O=C(OCCN1CCN(C2=NS(=O)(=O)c3ccccc32)CC1)c1ccccc1F,-1%,6%,-11%,4%
CCOc1ccccc1N1CCN(C(=O)C2CSC3(C)CCC(=O)N23)CC1 (configuration not stated),0%,5%,7%,9%
COC(=O)c1[nH]c2cc(OC)c(OC)cc2c1NC(=O)CN1CCN(Cc2ccccc2)CC1,.,.,1.6µM*,.
COCCn1c(=O)[nH]c2cc(C(=O)NCCN3CCN(c4ccccc4)CC3)ccc2c1=O,0%,0%,-25%,6%
COc1ccc(NC(=O)c2cccc(S(=O)(=O)N3CCc4ccccc43)c2)cn1,3%,?,8.2µM*,-10%
COc1cc(/C=N/N=C2/C(=O)Nc3ccccc32)cc(OC)c1O,11µM*,16%,?,2%
Cc1[nH]n2c(=O)cc(C(C)(C)C)nc2c1-c1ccccc1,-1%,7.3µM*,?,-24%
COC(=O)C(C)Oc1ccc(Cl)c(CN2OCC(C)(C)C2=O)c1 (configuration not stated),0%,?,.,-6%
COc1cc(CN(C2CCCCC2C)S(=O)(=O)c2ccc(S(=O)(=O)NC3CC3)cc2)cc(OC)c1OC (configuration not stated),0%,?,18µM*,-12%
O=C(N/N=C/c1ccc([N+](=O)[O-])o1)c1cc(-c2cccc(Br)c2)nc2ccccc12,?,13µM*,?,?
COc1ccc(C(=O)/C=C/C(=O)N(Cc2ccccc2OC)C(C(=O)NC2CCCCC2)c2ccncc2)c(O)c1 (configuration not stated),8%,4%,21µM*,2%
COc1cccc(NS(=O)(=O)c2ccc3c(c2)[C@H]2C=CC[C@H]2[C@@H](c2ccccc2Cl)N3)c1,-2%,21µM*,.,-19%
Cc1cnc(Nc2nc3ccccc3o2)nc1C(=O)Nc1cccc(C(F)(F)F)c1,7%,16µM*,?,?
CCN(Cc1ccccc1)C(=O)c1nn(-c2ccc(OC)cc2)c(=O)c2c1c1ccccc1n2C,3%,?,18µM*,0%
CC#C[C@]1(O)CC[C@H]2[C@@H]3CCC4=CC(=O)CCC4=C3[C@@H](c3ccc(N(C)C)cc3)C[C@@]21C,0%,23µM*,-5%,-19%
Cc1ccc(NS(=O)(=O)c2ccc(-c3cc(C)no3)cc2)c(Br)c1,0%,23µM*,.,0%
Cc1cc(C(=O)CN2C(=O)c3ccccc3S2(=O)=O)c(C)n1-c1ccccc1,-2%,?,?,-7%
COc1cc(OC)cc(-c2c(-c3cccs3)c3cc(-c4ccc(OC)c(OC)c4)ccc3n2C)c1,1%,-11%,-11%,4%
COc1ccccc1NS(=O)(=O)c1ccc2oc(SC)nc2c1,4%,21µM*,-6%,1%
Cc1ccc(CNC(=O)CCc2c(C)nc3c(c(C)nn3-c3ccc(C)cc3)c2C)cc1,-1%,15%,12%,-3%
CCN(C(=O)CSc1nnc(Cn2nnc3ccccc32)o1)c1nc(-c2ccccc2)cs1,-1%,6%,18µM*,1%
CCn1c(CN2CCC(C)CC2)nc2cc(NC(=O)COc3ccc(Cl)c(C)c3)ccc21,1%,15µM*,.,?
O=C1C(Oc2ccccc2)C(c2cccs2)N1Cc1ccc2c(c1)OCO2 (configuration not stated),0%,-21%,-6%,-7%
CC(=O)N1N=C(N)SC1(C)C,-1%,6%,9%,-5%
